From publication PMC7862700, “An all-to-all approach to the identification of sequence-specific readers for epigenetic DNA modifications on cytosine”

Assays:
Assay in all cases: DAPPL (digital affinity profiling via proximity ligation, sequencing); 10 mM Tris-HCl pH 7.5, 50 mM NaCl, 1 mM DTT, 4% glycerol, room temperature, 30 min; GST-TFs on glutathione beads, 16-mer random dsDNA library, 0.1% formaldehyde crosslink after washing; high values mean tight binding
Details in all cases: protein: recombinant; tags: N-terminal GST; dsDNA, one strand shown
FLI1 = target: T1, FLI1 (Homo sapiens, UniProt Q01543 1-452)
T1 sequence: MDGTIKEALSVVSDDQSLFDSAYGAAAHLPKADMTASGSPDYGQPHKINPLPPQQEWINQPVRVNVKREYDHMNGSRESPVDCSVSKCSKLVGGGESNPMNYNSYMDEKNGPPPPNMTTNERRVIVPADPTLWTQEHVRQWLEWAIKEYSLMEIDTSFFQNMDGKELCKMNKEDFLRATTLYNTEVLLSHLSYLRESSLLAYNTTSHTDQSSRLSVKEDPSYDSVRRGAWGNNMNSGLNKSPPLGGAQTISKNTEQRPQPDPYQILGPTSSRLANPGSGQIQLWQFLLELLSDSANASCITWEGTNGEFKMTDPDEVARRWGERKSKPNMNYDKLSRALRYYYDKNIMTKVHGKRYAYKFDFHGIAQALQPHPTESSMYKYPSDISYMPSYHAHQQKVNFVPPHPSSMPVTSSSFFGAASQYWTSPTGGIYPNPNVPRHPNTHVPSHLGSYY
Method in brief: (§1)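 Human transcription factors carrying a GST fusion were produced in yeast, bound to glutathione beads, tagged with DNA barcodes and pooled together with a tag-only sample. Each pool was held with 200 nmole of a random double-stranded 16-mer DNA library in Tris/NaCl/DTT/glycerol buffer for 30 min at room temperature, then washed, crosslinked in 0.1% formaldehyde, proximity-ligated with BsaI/T4 ligase (1 h, 37 °C), PCR-amplified and sequenced on an Illumina NextSeq500. Binding signal is the read frequency of each hexamer for a given factor divided by its frequency in the tag-only sample.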

ELK1 = target: T2, ELK1 (Homo sapiens, UniProt P19419 1-428)
T2 sequence: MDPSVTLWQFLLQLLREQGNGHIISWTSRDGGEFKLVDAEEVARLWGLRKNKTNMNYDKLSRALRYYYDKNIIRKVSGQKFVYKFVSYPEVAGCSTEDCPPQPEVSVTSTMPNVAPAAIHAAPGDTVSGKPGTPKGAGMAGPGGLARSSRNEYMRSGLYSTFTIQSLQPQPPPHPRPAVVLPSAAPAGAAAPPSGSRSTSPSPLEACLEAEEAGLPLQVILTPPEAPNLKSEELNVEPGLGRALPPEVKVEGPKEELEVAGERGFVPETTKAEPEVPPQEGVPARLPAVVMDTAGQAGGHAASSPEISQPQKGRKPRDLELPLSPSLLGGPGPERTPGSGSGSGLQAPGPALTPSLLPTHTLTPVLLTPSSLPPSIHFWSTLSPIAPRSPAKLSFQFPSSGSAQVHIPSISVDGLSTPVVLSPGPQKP
Method in brief: as §1

GABPA = target: T3, GABPA (Homo sapiens, UniProt Q06546 1-454)
T3 sequence: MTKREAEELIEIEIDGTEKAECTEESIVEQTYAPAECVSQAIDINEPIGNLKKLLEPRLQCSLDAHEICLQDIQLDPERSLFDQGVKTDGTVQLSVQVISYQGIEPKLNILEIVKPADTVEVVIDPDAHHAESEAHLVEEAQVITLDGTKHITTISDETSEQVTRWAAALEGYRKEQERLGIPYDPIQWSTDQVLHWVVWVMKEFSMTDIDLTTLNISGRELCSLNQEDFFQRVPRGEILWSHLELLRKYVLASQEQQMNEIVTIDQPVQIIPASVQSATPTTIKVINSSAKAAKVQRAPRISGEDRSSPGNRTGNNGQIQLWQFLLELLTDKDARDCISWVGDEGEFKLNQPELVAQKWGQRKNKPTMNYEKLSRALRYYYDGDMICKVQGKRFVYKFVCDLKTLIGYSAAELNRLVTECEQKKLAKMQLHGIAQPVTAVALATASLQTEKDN
Method in brief: as §1

ERG = target: T4, ERG (Homo sapiens, UniProt P11308 1-479)
T4 sequence: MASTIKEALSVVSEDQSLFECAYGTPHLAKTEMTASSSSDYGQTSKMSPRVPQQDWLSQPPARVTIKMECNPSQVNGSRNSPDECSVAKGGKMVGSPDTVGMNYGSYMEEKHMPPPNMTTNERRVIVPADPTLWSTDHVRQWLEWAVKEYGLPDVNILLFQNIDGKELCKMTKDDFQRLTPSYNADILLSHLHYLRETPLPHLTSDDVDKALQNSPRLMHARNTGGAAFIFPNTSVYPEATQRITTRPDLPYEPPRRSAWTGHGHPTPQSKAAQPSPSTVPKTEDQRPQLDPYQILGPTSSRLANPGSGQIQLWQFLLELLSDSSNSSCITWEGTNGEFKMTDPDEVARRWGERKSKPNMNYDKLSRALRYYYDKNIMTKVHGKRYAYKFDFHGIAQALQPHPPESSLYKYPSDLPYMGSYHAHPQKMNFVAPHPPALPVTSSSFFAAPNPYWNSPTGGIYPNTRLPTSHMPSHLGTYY
Method in brief: as §1

ELF1 = ELF1 (Homo sapiens, UniProt P32519 1-619)
ELF1, sequence (P32519 whole entry): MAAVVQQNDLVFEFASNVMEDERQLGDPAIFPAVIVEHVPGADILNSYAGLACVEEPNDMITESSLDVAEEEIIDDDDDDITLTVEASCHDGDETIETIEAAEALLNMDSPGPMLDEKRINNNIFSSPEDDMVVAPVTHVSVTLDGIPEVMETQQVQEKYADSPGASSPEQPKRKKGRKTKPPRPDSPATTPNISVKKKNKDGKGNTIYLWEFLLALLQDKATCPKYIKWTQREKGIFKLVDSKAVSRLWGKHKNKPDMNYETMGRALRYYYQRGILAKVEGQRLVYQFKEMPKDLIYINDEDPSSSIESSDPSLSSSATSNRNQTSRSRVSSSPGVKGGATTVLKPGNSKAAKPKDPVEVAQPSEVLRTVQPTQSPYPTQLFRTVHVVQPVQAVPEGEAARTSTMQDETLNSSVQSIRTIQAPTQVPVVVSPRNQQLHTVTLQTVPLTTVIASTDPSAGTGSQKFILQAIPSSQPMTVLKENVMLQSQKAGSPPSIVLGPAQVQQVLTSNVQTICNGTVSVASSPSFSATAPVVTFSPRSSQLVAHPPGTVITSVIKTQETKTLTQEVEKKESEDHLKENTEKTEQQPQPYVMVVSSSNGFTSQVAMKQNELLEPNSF
Method in brief: as §1

EHF = target: T5, EHF (Homo sapiens, UniProt Q9NZC4 1-300)
T5 sequence: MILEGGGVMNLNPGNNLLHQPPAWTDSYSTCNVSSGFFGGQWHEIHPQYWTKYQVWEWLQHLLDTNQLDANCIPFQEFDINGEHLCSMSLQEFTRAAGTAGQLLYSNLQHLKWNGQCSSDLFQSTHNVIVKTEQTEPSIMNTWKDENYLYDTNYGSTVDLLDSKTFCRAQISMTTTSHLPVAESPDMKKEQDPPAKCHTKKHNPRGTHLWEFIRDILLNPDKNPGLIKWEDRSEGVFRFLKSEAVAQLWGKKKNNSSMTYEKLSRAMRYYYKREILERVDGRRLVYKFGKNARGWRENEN
Method in brief: as §1

SPI1 = SPI1 (Homo sapiens, UniProt P17947 1-270)
Method in brief: as §1

SPIB = SPIB (Homo sapiens, UniProt Q01892 1-262)
SPIB, sequence (Q01892 whole entry): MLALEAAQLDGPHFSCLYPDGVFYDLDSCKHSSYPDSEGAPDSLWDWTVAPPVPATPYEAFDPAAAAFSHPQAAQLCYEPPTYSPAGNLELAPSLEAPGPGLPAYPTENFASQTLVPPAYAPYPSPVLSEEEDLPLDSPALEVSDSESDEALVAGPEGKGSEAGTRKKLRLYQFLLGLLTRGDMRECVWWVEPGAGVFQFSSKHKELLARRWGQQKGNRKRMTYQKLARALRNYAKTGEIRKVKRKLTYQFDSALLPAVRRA
Method in brief: as §1

ELK3 = target: T6, ELK3 (Homo sapiens, UniProt P41970 1-407)
T6 sequence: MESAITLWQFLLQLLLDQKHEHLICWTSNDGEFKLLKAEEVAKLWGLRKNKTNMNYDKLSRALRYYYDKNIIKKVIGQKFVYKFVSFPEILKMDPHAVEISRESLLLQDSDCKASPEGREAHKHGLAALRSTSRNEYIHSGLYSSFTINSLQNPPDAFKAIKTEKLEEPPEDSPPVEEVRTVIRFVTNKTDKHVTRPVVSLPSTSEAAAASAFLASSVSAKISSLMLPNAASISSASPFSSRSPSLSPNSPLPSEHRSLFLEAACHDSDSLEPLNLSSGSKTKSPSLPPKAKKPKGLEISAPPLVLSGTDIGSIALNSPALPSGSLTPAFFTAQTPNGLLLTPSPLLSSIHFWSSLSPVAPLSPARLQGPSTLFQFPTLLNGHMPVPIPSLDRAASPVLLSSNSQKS
Method in brief: as §1

| Sequence | binding signal (FLI1) | binding signal (ELK1) | binding signal (GABPA) | binding signal (ERG) | binding signal (ELF1) | binding signal (EHF) | binding signal (SPI1) | binding signal (SPIB) | binding signal (ELK3) |
| --- | --- | --- | --- | --- | --- | --- | --- | --- | --- |
| TTATAG | 1.13 fold enrichment (6-mer frequency, TF over GST control) | 1.09 fold enrichment (6-mer frequency, TF over GST control) | 1.22 fold enrichment (6-mer frequency, TF over GST control) | 1.04 fold enrichment (6-mer frequency, TF over GST control) | 1.2 fold enrichment (6-mer frequency, TF over GST control) | 1.25 fold enrichment (6-mer frequency, TF over GST control) | 1.2 fold enrichment (6-mer frequency, TF over GST control) | 1.2 fold enrichment (6-mer frequency, TF over GST control) | 1.03 fold enrichment (6-mer frequency, TF over GST control) |
| ACCGTC | 1.25 fold enrichment (6-mer frequency, TF over GST control) | 1.21 fold enrichment (6-mer frequency, TF over GST control) | 1.26 fold enrichment (6-mer frequency, TF over GST control) | 1.15 fold enrichment (6-mer frequency, TF over GST control) | 1.19 fold enrichment (6-mer frequency, TF over GST control) | 1.07 fold enrichment (6-mer frequency, TF over GST control) | 1.18 fold enrichment (6-mer frequency, TF over GST control) | 1.09 fold enrichment (6-mer frequency, TF over GST control) | 1.22 fold enrichment (6-mer frequency, TF over GST control) |
| CCTCGC | 1.53 fold enrichment (6-mer frequency, TF over GST control) | 1.54 fold enrichment (6-mer frequency, TF over GST control) | 1.43 fold enrichment (6-mer frequency, TF over GST control) | 1.5 fold enrichment (6-mer frequency, TF over GST control) | 1.37 fold enrichment (6-mer frequency, TF over GST control) | 1.42 fold enrichment (6-mer frequency, TF over GST control) | 1.39 fold enrichment (6-mer frequency, TF over GST control) | 1.42 fold enrichment (6-mer frequency, TF over GST control) | 1.26 fold enrichment (6-mer frequency, TF over GST control) |
| TGCCAT | 1.11 fold enrichment (6-mer frequency, TF over GST control) | 1.06 fold enrichment (6-mer frequency, TF over GST control) | 1.26 fold enrichment (6-mer frequency, TF over GST control) | 1.21 fold enrichment (6-mer frequency, TF over GST control) | 1.1 fold enrichment (6-mer frequency, TF over GST control) | 1.21 fold enrichment (6-mer frequency, TF over GST control) | 1.17 fold enrichment (6-mer frequency, TF over GST control) | 1.16 fold enrichment (6-mer frequency, TF over GST control) | 1.12 fold enrichment (6-mer frequency, TF over GST control) |
| GGAATT | 1.14 fold enrichment (6-mer frequency, TF over GST control) | 1.1 fold enrichment (6-mer frequency, TF over GST control) | 1 fold enrichment (6-mer frequency, TF over GST control) | 1.12 fold enrichment (6-mer frequency, TF over GST control) | 1.07 fold enrichment (6-mer frequency, TF over GST control) | 1.24 fold enrichment (6-mer frequency, TF over GST control) | 1.16 fold enrichment (6-mer frequency, TF over GST control) | 1.18 fold enrichment (6-mer frequency, TF over GST control) | 1.24 fold enrichment (6-mer frequency, TF over GST control) |
| ATGGTC | 1.66 fold enrichment (6-mer frequency, TF over GST control) | 1.45 fold enrichment (6-mer frequency, TF over GST control) | 1.65 fold enrichment (6-mer frequency, TF over GST control) | 1.69 fold enrichment (6-mer frequency, TF over GST control) | 1.55 fold enrichment (6-mer frequency, TF over GST control) | 1.47 fold enrichment (6-mer frequency, TF over GST control) | 1.64 fold enrichment (6-mer frequency, TF over GST control) | 1.66 fold enrichment (6-mer frequency, TF over GST control) | 1.52 fold enrichment (6-mer frequency, TF over GST control) |
| CACATC | 1.39 fold enrichment (6-mer frequency, TF over GST control) | 1.45 fold enrichment (6-mer frequency, TF over GST control) | 1.33 fold enrichment (6-mer frequency, TF over GST control) | 1.64 fold enrichment (6-mer frequency, TF over GST control) | 1.4 fold enrichment (6-mer frequency, TF over GST control) | 1.5 fold enrichment (6-mer frequency, TF over GST control) | 1.37 fold enrichment (6-mer frequency, TF over GST control) | 1.46 fold enrichment (6-mer frequency, TF over GST control) | 1.61 fold enrichment (6-mer frequency, TF over GST control) |
